Experimental findings from PubChem BioAssay (Tox21) are described below.

Test [1] is described as follows: Nuclear factor erythroid 2-related factor 2/antioxidant responsive element (Nrf2/ARE) small molecule agonists: qHTS cell viability counter screen in human keratinocytes (AID 1919968; active = well fitted curve in the direction sought with a large enough effect in the repeat runs; an effect the other way counts as inactive or inconclusive; note: nearly all actives have a fitted effect of over 55% in size). An outline of the steps: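 Cells of the KeratinoSens line were plated at 1,500 per well and left for 5 h before compound transfer from DMSO stocks. After a 23 h incubation (37 C, 5% CO2), CellTiter-Fluor was added. Signal was taken as fluorescence intensity 1 h later.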

Test [2] in a line: Nuclear factor erythroid 2-related factor 2/antioxidant responsive element (Nrf2/ARE) small molecule agonists: luciferase reporter gene qHTS assay in human keratinocytes (AID 1919969). Note: nearly all actives have a fitted effect of over 35% in size. Note: potency is the fitted concentration of half-maximal effect.
Test [3] deals with Gonadotropin-releasing hormone receptor (Homo sapiens) (UniProt P30968). As to the kind of experiment: Human gonadotropin-releasing hormone receptor (GnRHR) small molecule agonists, calcium flux assay in GnRHR-HEK293 cells (AID 1920063). Note: nearly all actives have a fitted effect of over 35% in size. An outline of the steps: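 Compounds dissolved in DMSO are pin-transferred onto dye-loaded GnRHR-HEK293 cells, which were seeded 18 h before at 37 C/5% CO2. Calcium signal is read as fluorescence intensity at 1 s intervals for 3 min.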

In test [4] the target is KiSS-1 receptor (Homo sapiens) (UniProt Q969F8). As to the kind of experiment: Human kisspeptin (KISS1R) small molecule agonists, calcium flux assay in KISS1R-HEK293 cells (AID 1920064; active = well fitted curve in the direction sought with a large enough effect in the repeat runs; an effect the other way counts as inactive or inconclusive). An outline of the steps:
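Cell line: HEK293, stable human KISS1R. Dye loading 1 h at 37 C after 18 h culture. Read: kinetic fluorescence, 480/540 nm, 3 min at 1 s intervals.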

A short description of test [5]: G protein-coupled receptor (GPCR) small molecule agonists, calcium flux assay: HEK293 wild type cell line counter screen (AID 1920065). An outline of the steps: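 Tox21 10K compounds, 15 concentrations each in triplicate, pin-transferred in DMSO onto dye-loaded cells; kinetic read at 480/540 nm for 3 min, 1 s intervals.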
The nature of test [6]: p53 small molecule agonists, cell-based qHTS assay with human liver microsomes (AID 1963577).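 Note: p53 response element beta-lactamase reporter cells with liver microsomes plus NADPH.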 Put shortly:
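Steps: plate p53RE-bla cells, incubate 5 h at 37 C; add compound in DMSO; add microsomes (0.5 mg/mL final) and NADPH (0.5 mg/mL final); incubate 16 h at 37 C; add LiveBLAzer, 2 h RT; read fluorescence.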

The nature of test [7]: p53 small molecule agonists, cell-based qHTS assay with rat liver microsomes (AID 1963578). Put shortly:
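Metabolic activation is supplied by rat liver microsomes with NADPH (each 0.5 mg/mL final). p53RE-bla cells incubate with compound 16 h at 37 C; reporter activity is measured by LiveBLAzer fluorescence.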

Test [8] is described as follows: p53 small molecule agonists, cell-based qHTS assay with human liver microsomes: qHTS cell viability counter screen (AID 1963579). Note: nearly all actives have a fitted effect of over 45% in size. Put shortly: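 After the 460/530 nm beta-lactamase read, CellTiter-Glo was added to the same wells and luminescence measured after 30 min at room temperature, giving viability of p53RE-bla cells treated 16 h with compounds plus microsomes and NADPH.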

Test [9] is described as follows: p53 small molecule agonists, cell-based qHTS assay with rat liver microsomes: qHTS cell viability counter screen (AID 1963580). Note: nearly all actives have a fitted effect of over 45% in size. An outline of the steps: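 Counter screen for cytotoxicity under metabolic activation: rat liver microsomes and NADPH, 0.5 mg/mL final each, added with compounds to p53RE-bla HCT-116 cells; 16 h at 37 C, then ATP luminescence read.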
Test [10] can be described thus: p53 small molecule agonists, cell-based qHTS assay: qHTS cell viability counter screen (AID 1963581). Note: nearly all actives have a fitted effect of over 45% in size. An outline of the steps: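 ATP content measured by luminescence in HCT-116 p53RE-bla cells treated 16 h at 37 C, same wells as the reporter screen.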
Test [11] is described as follows: p53 small molecule agonists, cell-based qHTS assay (AID 1963582; active = well fitted activation curve with a large enough effect in the signal ratio in the repeat runs, not every such curve was filed as active; the % refers to the signal ratio). An outline of the steps:
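16 h compound exposure (37 C) of p53 response element–bla cells, preceded by 5 h recovery at 37 C/5% CO2; read-out via LiveBLAzer B/G FRET substrate, 2 h RT, fluorescence intensity.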

For test [12], the target named is 5-hydroxytryptamine receptor 2A (Homo sapiens) (UniProt P28223). In words: 5-hydroxytryptamine receptor 2A (HTR2A) small molecule agonists, cell-based qHTS assay (AID 1963587). Note: nearly all actives have a fitted effect of over 30% in size. Put shortly: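 HTR2A-CHO cells, plated 18 h at 37 C/5% CO2, dye-loaded 1 h at 37 C; compounds in DMSO added by pin tool (agonist mode). Intracellular calcium flux read as kinetic fluorescence on FDSS over 2 min at 1 s intervals.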

Test [13] deals with Muscarinic acetylcholine receptor M1 (Homo sapiens) (UniProt P11229). As to the kind of experiment: Cholinergic receptor muscarinic 1 (CHRM1) small molecule antagonists, cell-based qHTS assay (AID 1963588). Note: nearly all actives have a fitted effect of over 40% in size. An outline of the steps:
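Compounds were tested at 15 concentrations in three independent runs. Dye-loaded CHRM1-CHO cells were exposed 5 min at room temperature before stimulation by acetylcholine added at 50nM. Intracellular calcium was read kinetically on FDSS for 3 min.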

Test [14] has the same target. As to the kind of experiment: Cholinergic receptor muscarinic 1 (CHRM1) small molecule agonists, cell-based qHTS assay (AID 1963589). Note: nearly all actives have a fitted effect of over 35% in size. An outline of the steps:
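Homogeneous fluorescence calcium flux, agonist mode. Human M1-expressing CHO cells; compound dosed at 15 concentrations, three independent runs; signal sampled every 1 sec.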

Test [15] is described as follows: cAMP Responsive Elements (CRE) small molecule agonists, cell-based qHTS assay (AID 1963590). Put shortly:
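HEK 293T cells stably bearing CRE-bla were plated at 2,000 cells per well and rested 18 h. Compounds, positive controls or DMSO were added for 3 h at 37 C. LiveBLAzer B/G substrate was then loaded for 2 h at room temperature.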

The nature of test [16]: cAMP Responsive Elements (CRE) small molecule antagonists, cell-based qHTS assay (AID 1963591; active = well fitted inhibition curve with a large enough effect in the signal ratio in the repeat runs, not every such curve was filed as active; the % refers to the signal ratio). Put shortly: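 First, CRE-bla HEK293T cells settled 18 h at 37 C. Next, compound and 0.25 uM final NKH477 were applied for 3 h. Last, LiveBLAzer B/G substrate was loaded for 2 h at room temperature.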
Test [17] has as its target Beta-2 adrenergic receptor (Homo sapiens) (UniProt P07550). As to the kind of experiment: Adrenergic beta2 receptor (ADRB2) small molecule antagonists, cell-based qHTS assay (AID 1963592). Note: series mostly up to about 92 µM; nearly all actives have a fitted effect of over 50% in size. An outline of the steps:
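Assay format: CHO-ADRB2 cells, 18-20hr seeding at 37C/5% CO2, then compound plus 1nM isoproterenol agonist mix for 0.5hr RT. Homogeneous time-resolved fluorescence cAMP detection after 1hr, expressed as 665/615 nm ratio.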

Test [18] shares this target. As to the kind of experiment: Adrenergic beta2 receptor (ADRB2) small molecule agonists, cell-based qHTS assay (AID 1963593).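 Note: CHO cells stably overexpressing human ADRB2.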 An outline of the steps:
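CHO cells stably over-expressing ADRB2 were plated overnight at 37C, then dosed with compounds plus a stimulation mix containing 100uM IBMX and 25uM Ro-20-1724 for 0.5hr at room temperature. cAMP was measured by HTRF competition, 1hr.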

Test [19] deals with D(2) dopamine receptor (Homo sapiens) (UniProt P14416). As to the kind of experiment: Dopamine D2 receptor (DRD2) small molecule agonists, cell-based qHTS assay (AID 1963594). Note: nearly all actives have a fitted effect of over 35% in size. An outline of the steps:
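HEK293 cells stably expressing DRD2 were cultured 24 h at 37 C, then given Ro20-1724 (0.1 mM final) and compounds for 10 min at room temperature. NKH477 (200nM) was then added for 30 min. cAMP was read by HTRF.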

For test [20] the target is unchanged. As to the kind of experiment: Dopamine D2 receptor (DRD2) small molecule antagonists, cell-based qHTS assay (AID 1963595; active = well fitted inhibition curve with a large enough effect in the signal ratio in the repeat runs, with a control signal flat; the % refers to the signal ratio). Put shortly:
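In this cell-based antagonist screen, compounds act for 10 min at room temperature before a 30 min challenge with 12 nM quinpirole and 200 nM NKH477. cAMP is quantified by HTRF competition in DRD2-HEK293 cells containing 0.1 mM Ro20-1724.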

Values without a mark were called inactive. Results filed as inconclusive are left out. Calls of active or inactive are those of the source. Unless noted, calls come from the whole dose curve.

Sequence of Muscarinic acetylcholine receptor M1 (Homo sapiens) (P11229 whole entry, looked up): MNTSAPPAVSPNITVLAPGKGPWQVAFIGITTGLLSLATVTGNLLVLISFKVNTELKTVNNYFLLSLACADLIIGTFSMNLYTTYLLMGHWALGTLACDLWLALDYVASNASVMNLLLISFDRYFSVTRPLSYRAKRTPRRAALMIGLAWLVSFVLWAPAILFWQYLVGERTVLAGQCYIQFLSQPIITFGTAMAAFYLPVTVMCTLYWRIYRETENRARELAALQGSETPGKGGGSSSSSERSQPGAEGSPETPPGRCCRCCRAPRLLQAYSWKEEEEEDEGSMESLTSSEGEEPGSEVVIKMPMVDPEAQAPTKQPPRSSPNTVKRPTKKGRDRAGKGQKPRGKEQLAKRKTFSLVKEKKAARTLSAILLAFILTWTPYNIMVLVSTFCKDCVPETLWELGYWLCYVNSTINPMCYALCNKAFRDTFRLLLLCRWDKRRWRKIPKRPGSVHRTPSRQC
Sequence of 5-hydroxytryptamine receptor 2A (Homo sapiens) (P28223 whole entry, looked up): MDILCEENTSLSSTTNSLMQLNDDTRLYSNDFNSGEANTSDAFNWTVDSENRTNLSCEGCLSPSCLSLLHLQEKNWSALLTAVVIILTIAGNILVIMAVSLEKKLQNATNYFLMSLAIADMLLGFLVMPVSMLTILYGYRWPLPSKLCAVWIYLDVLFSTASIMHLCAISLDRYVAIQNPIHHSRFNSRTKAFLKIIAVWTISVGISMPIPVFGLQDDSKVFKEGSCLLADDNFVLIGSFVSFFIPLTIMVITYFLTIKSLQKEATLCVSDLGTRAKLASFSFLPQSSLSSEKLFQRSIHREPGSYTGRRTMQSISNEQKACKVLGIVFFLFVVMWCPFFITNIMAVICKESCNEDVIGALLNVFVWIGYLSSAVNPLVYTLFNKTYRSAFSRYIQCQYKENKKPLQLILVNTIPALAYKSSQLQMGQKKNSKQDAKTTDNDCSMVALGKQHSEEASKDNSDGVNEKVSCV
Sequence of Gonadotropin-releasing hormone receptor (Homo sapiens) (P30968 whole entry, looked up): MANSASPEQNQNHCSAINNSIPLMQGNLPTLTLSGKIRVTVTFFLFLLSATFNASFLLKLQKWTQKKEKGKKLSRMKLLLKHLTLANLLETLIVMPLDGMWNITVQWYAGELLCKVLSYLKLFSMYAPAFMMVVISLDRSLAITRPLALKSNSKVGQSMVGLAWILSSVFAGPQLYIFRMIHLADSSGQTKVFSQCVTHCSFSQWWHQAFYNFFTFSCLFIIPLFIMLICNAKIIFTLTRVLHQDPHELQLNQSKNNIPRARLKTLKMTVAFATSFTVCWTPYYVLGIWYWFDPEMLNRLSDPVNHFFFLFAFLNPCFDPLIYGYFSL
Sequence of KiSS-1 receptor (Homo sapiens) (Q969F8 whole entry, looked up): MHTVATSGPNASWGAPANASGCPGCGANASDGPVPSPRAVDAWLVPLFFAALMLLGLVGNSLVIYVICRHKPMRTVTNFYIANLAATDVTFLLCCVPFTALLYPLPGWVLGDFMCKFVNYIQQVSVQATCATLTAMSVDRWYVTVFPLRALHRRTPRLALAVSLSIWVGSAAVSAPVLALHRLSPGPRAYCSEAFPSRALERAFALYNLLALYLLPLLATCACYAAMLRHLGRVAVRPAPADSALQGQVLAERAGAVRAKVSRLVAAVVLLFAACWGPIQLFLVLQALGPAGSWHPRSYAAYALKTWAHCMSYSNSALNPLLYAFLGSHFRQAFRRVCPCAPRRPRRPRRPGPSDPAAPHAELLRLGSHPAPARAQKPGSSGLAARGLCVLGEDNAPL
Sequence of Beta-2 adrenergic receptor (Homo sapiens) (P07550 whole entry, looked up): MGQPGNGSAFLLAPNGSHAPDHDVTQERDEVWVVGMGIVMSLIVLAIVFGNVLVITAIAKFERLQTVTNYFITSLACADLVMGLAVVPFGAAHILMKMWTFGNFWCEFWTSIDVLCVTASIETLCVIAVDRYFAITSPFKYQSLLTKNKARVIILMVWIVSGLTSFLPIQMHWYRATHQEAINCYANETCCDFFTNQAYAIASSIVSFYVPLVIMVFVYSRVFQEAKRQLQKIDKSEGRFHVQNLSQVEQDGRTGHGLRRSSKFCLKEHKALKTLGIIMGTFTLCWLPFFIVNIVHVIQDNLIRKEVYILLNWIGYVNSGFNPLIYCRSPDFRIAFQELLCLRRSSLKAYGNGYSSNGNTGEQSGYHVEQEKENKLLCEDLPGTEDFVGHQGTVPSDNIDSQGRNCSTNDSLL
Sequence of D(2) dopamine receptor (Homo sapiens) (P14416 whole entry, looked up): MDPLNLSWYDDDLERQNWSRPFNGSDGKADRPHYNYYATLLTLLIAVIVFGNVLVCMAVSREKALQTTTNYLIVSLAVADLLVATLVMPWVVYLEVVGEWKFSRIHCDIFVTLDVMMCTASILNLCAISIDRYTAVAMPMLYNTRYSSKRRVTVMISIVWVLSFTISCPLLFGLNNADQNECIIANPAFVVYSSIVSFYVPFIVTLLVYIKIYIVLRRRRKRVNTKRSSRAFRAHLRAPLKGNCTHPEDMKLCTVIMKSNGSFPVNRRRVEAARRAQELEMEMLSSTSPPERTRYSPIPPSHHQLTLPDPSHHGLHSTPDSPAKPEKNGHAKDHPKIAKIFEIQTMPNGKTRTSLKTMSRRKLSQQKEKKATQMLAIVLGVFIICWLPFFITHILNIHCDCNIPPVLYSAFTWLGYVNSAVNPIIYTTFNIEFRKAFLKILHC

Regarding `O=C1c2ccccc2C(=O)N1CO`, the Potency entry in test [1], in test [2], in [3], in [6], in test [7] and in test [8] was “inactive” in each case. In addition, the Potency result in [9], in [10], in [11], in test [12], in [13] and in [14] was “inactive” in each case. Besides, the Potency result in test [15], in [16], in test [17], in test [18], in [19] and in test [20] was “inactive” in each case. Besides, the outcome in test [4] and in [5] was inactive.
In the case of `C#Cc1ccc(-c2ccccc2F)cc1`, the Potency entry in test [1], in test [2], in test [3], in test [6], in [7] and in [8] was “inactive” throughout. The Potency result in [9], in test [10], in test [11], in test [12], in test [13] and in test [14] was “inactive” each time. The Potency result in [15], in test [16], in test [17], in test [18], in test [19] and in test [20] was “inactive” in each case. Besides, the outcome in test [4] and in test [5] was inactive.
Consider `CCCCCCCCCCCCCc1ccccc1`, for which the Potency entry in [1], in test [2], in test [3], in [6], in test [7] and in [8] was “inactive” each time. Besides, the Potency entry in test [9], in [10], in test [11], in test [12], in test [13] and in test [14] was “inactive” in each case. Further, the Potency entry in test [15], in test [16], in test [17], in test [18] and in test [20] was “inactive” each time. The result in test [4] and in test [5] was inactive.
In the case of `CC(=O)O[C@H]1CC[C@@]2(C)C(=CC[C@@H]3[C@@H]2CC[C@]2(C)C(C(C)=O)=CC[C@@H]32)C1`, the Potency entry in [1], in test [2], in test [3], in test [6], in test [7] and in [8] was “inactive” throughout. In addition, the Potency entry in [9], in test [10], in test [11], in [12], in [13] and in test [14] was “inactive” in each case. Moreover, the Potency entry in [15], in test [16], in test [17], in test [18] and in test [20] was “inactive” in each case. The outcome in [4] and in [5] was inactive.
`CCC(=O)OC(=O)CC`: the Potency result in [1], in test [3], in [6], in test [7], in test [8] and in test [9] was “inactive” throughout. Besides, the Potency result in test [10], in test [11], in test [12], in test [13], in [14] and in test [15] was “inactive” in each case. Also, the Potency result in test [16], in [17], in [19] and in test [20] was “inactive” in each case. The Potency in test [2] was 27.1 µM (active). Moreover, the result in test [4] and in test [5] was inactive.
Regarding `COc1cc(C(=O)NCCCCCC(=O)O)cc(OC)c1OC`, the Potency entry in [1], in test [2], in [3], in test [6], in [7] and in test [8] was “inactive” throughout. For the same compound, the Potency result in test [9], in test [10], in test [11], in [12], in test [13] and in test [14] was “inactive” each time. The Potency entry in [15], in test [16], in test [17] and in test [20] was “inactive” each time. For the same compound, the outcome in [4] and in [5] was inactive.
